# About 3,300 (8.5%) of roughly 39,000 compounds were called active. The sample holds actives, similar compounds and a random draw of the others, so the mix is not that of the screen.
# System: HepG2
# Assay: cytotoxicity call (relative viability < 0.9)
# Details: 10 µM
row,SMILES,cytotoxicity call
1,Cc1ccc(S(=O)(=O)Nc2ccc3c(c2)C(=O)N([C@@H](C)CO)C[C@@H](C)[C@H](CN(C)S(=O)(=O)c2ccc(C)cc2)OCCCC[C@@H](C)O3)cc1,active
2,CC(C)(C)OC(=O)C[C@@H]1CC=CC[C@@H](CC(=O)NCCO)C(=O)N[C@@H](Cc2c[nH]c3ccccc23)COC1=O,inactive
3,C[C@@H]1CN([C@@H](C)CO)C(=O)c2cc(NC(=O)Nc3ccccc3)ccc2O[C@@H](C)CCCCO[C@H]1CN(C)CC1CCCCC1,inactive
4,C[C@H]1CN([C@@H](C)CO)C(=O)c2cccc(NC(=O)CCCCCC(=O)Nc3ccccc3N)c2O[C@@H]1CN(C)CC1CCCCC1,active
5,O=C(C[C@H]1C[C@@H]2c3cc(NC(=O)Nc4ccc(C(F)(F)F)cc4)ccc3O[C@@H]2[C@H](CO)O1)NCc1ccc(Cl)cc1,inactive
6,Cc1noc(C)c1NC(=O)Nc1ccc2c(c1)C(=O)N([C@H](C)CO)C[C@@H](C)[C@H](CN(C)Cc1ccc(Cl)c(Cl)c1)OCCCC[C@H](C)O2,inactive
7,C[C@@H]1CCCCO[C@@H](CN(C)C(=O)Nc2ccc3c(c2)OCO3)[C@H](C)CN([C@@H](C)CO)C(=O)c2cc(NC(=O)CCC(F)(F)F)ccc2O1,inactive
8,C[C@H]1CN([C@@H](C)CO)S(=O)(=O)c2ccc(C#CC3(O)CCCC3)cc2O[C@H]1CN(C)C(=O)Nc1ccc(F)cc1,inactive
9,C[C@@H]1CCCCO[C@@H](CN(C)S(=O)(=O)c2ccc(F)cc2)[C@H](C)CN([C@@H](C)CO)C(=O)c2cc(NC(=O)NC3CCCCC3)ccc2O1,inactive
10,CC1(C)C=Cc2c(c3c(c4c(=O)c(-c5ccc(O)cc5)coc24)OC(C)(C)CC3)O1,inactive
11,C[C@@H]1CN([C@@H](C)CO)C(=O)c2cc(C#CCc3ccccc3)cnc2O[C@H]1CN(C)C(=O)C1CCOCC1,inactive
12,CC(C)NC(=O)N(C)C[C@H]1Oc2ccc(NS(=O)(=O)c3ccccc3)cc2C(=O)N([C@@H](C)CO)C[C@H]1C,inactive
13,C[C@H](CO)N1C[C@H](C)[C@H](CN(C)Cc2ccc(Oc3ccccc3)cc2)Oc2ccc(NC(=O)Nc3cccc4ccccc34)cc2CC1=O,inactive
14,C[C@H]1CCCCO[C@@H](CN(C)C(=O)Nc2ccc3c(c2)OCO3)[C@@H](C)CN([C@@H](C)CO)C(=O)c2cc(NS(=O)(=O)c3ccc(F)cc3)ccc2O1,inactive
15,C[C@@H]1CN([C@@H](C)CO)C(=O)c2cc(C#CCN(C)C)cnc2O[C@@H]1CN(C)C(=O)Nc1ccccc1F,inactive
16,CC(C)CC#Cc1cnc2c(c1)C(=O)N([C@H](C)CO)C[C@H](C)[C@H](CN(C)S(=O)(=O)c1cn(C)cn1)O2,inactive
17,C[C@H](CO)N1C[C@H](C)[C@H](CN(C)Cc2ccncc2)Oc2c(NS(=O)(=O)c3cccs3)cccc2C1=O,inactive
18,C[C@H](CO)N1C[C@H](C)[C@@H](CN(C)C(=O)NC2CCCCC2)OCCCC[C@H](C)Oc2ccc(NS(=O)(=O)c3ccccc3)cc2C1=O,inactive
19,C[C@H](CO)N1C[C@H](C)[C@@H](CN(C)Cc2ccc(Cl)c(Cl)c2)Oc2ccc(NS(=O)(=O)c3ccc(Cl)cc3)cc2CC1=O,inactive
20,CCN1CCCC[C@@H]1C(=O)O,inactive
21,Cc1ccc(S(=O)(=O)N(C)C[C@@H]2OCCCC[C@@H](C)Oc3ccc(NS(=O)(=O)c4ccc(Cl)cc4)cc3C(=O)N([C@@H](C)CO)C[C@@H]2C)cc1,inactive
22,O=C(C[C@H]1C=C[C@@H](NC(=O)c2ccc(F)cc2)[C@@H](CO)O1)NCc1ccncn1,inactive
23,C[C@@H]1CCCCO[C@@H](CN(C)C(=O)NC2CCCCC2)[C@@H](C)CN([C@H](C)CO)C(=O)c2cc(NC(=O)Nc3ccc(F)cc3)ccc2O1,inactive

row,SMILES,cytotoxicity call
1,COc1ccc(NC(=O)Nc2cccc3c2O[C@H](CN(C)Cc2ccc(Cl)c(Cl)c2)[C@@H](C)CN([C@@H](C)CO)C3=O)cc1,inactive
2,CC(C)NC(=O)N(C)C[C@@H]1Oc2ccc(NC(=O)CCC(F)(F)F)cc2C(=O)N([C@H](C)CO)C[C@H]1C,inactive
3,O=C1C(NS(=O)(=O)c2ccc(Br)cc2)=C(c2ccc(OC(F)(F)F)cc2)C(=O)c2ccccc21,inactive
4,C[C@H]1CN([C@@H](C)CO)C(=O)c2cc(NC(=O)Nc3ccc(F)cc3)ccc2O[C@H]1CN(C)Cc1ccc(Cl)c(Cl)c1,inactive
5,C[C@H](CO)N1C[C@H](C)[C@H](CN(C)C(=O)Nc2ccc(F)cc2)Oc2ccc(NS(C)(=O)=O)cc2C1=O,inactive
6,CC(C)(C)Nc1nc(=O)[nH]c(=O)[nH]1,inactive
7,Cc1ccc(S(=O)(=O)Nc2ccc3c(c2)C(=O)N([C@@H](C)CO)C[C@@H](C)[C@@H](CN(C)Cc2ccc(C(=O)O)cc2)OCCCC[C@@H](C)O3)cc1,inactive
8,O=C1O[C@H](c2ccccc2)[C@H](c2ccccc2)N2[C@H]1[C@@H](C(=O)O)[C@]1(C(=O)Nc3ccc(C#CC4(O)CCCCCC4)cc31)[C@H]2c1ccccc1OCCO,inactive
9,COc1cc(/C=C/C(=O)N2CCC=CC2=O)cc(OC)c1OC(=O)CCCCCCCCCCC(=O)Oc1c(OC)cc(/C=C/C(=O)N2CCC=CC2=O)cc1OC,inactive
10,COc1cccc(-c2ccc3c(c2)O[C@@H](CN(C)C(=O)C2CC2)[C@H](C)CN([C@@H](C)CO)S3(=O)=O)c1,inactive
11,COc1ccc(CN(C)C[C@H]2OCCCC[C@@H](C)Oc3ccc(NS(=O)(=O)c4ccc(OC)cc4)cc3C(=O)N([C@@H](C)CO)C[C@H]2C)cc1,inactive
12,C[C@@H]1CCCCO[C@H](CN(C)S(=O)(=O)c2ccc(Cl)cc2)[C@H](C)CN([C@@H](C)CO)C(=O)c2cc(NS(=O)(=O)c3ccc(Cl)cc3)ccc2O1,active
13,O=C(C[C@H]1C=C[C@H](NC(=O)c2cnccn2)[C@H](CO)O1)NCc1ccccc1F,inactive
14,Cc1ccc(S(=O)(=O)N(C)C[C@@H]2Oc3ccc(NC(=O)Nc4ccc(C(F)(F)F)cc4)cc3C(=O)N([C@H](C)CO)C[C@@H]2C)cc1,active
15,COC(=O)CCCCCNc1n[nH]c(=O)[nH]c1=O,inactive
16,CCCN(C)C[C@H]1OCCCC[C@@H](C)Oc2ccc(NC(=O)Nc3ccc(F)cc3)cc2C(=O)N([C@H](C)CO)C[C@@H]1C,inactive
17,CCS(=O)(=O)N1C[C@]2(CN(C2)C(=O)c2ccc3c(c2)OCO3)c2c(n(c3cc(ccc23)OC)C)[C@H]1CO,inactive
18,Cl.Cl.Fc1ccc(C(c2ccc(F)cc2)N2CCN(CC=Cc3ccccc3)CC2)cc1,inactive
19,C[C@@H]1CN([C@H](C)CO)C(=O)Cc2cc(NC(=O)Nc3ccc(C(F)(F)F)cc3)ccc2O[C@@H]1CN(C)Cc1ccc(C(=O)Nc2ccccc2N)cc1,active
20,COc1ccc(NC(=O)N(C)C[C@@H]2OCCCC[C@H](C)Oc3ccc(NC(=O)c4ccncc4)cc3C(=O)N([C@@H](C)CO)C[C@H]2C)cc1,inactive
21,C[C@H](CO)N1C[C@H](C)[C@@H](CN(C)Cc2cccc(F)c2)OCc2ccccc2-c2c(n(C)c3ccccc23)C1=O,inactive
22,C[C@@H]1CCCCO[C@H](CN(C)S(=O)(=O)c2ccc(F)cc2)[C@H](C)CN([C@@H](C)CO)C(=O)c2cc(NC(=O)CCC(F)(F)F)ccc2O1,inactive
23,Cc1noc(C)c1NC(=O)Nc1ccc2c(c1)C(=O)N([C@H](C)CO)C[C@H](C)[C@H](CN(C)S(=O)(=O)c1cn(C)cn1)O2,inactive

row,SMILES,cytotoxicity call
1,C=CC[C@H](CC(=O)N(CCO)Cc1ccccc1)C(=O)N[C@@H](COC(=O)[C@@H](CC=C)Cc1ccc(F)cc1)Cc1c[nH]c2ccccc12,active
2,COc1ccc(S(=O)(=O)N(C)C[C@H]2Oc3c(NC(=O)c4cnccn4)cccc3C(=O)N([C@H](C)CO)C[C@H]2C)cc1,inactive
3,CN(C)CC/C=C1/c2ccccc2Sc2ccc(Cl)cc21,active
4,C[C@@H]1CN([C@H](C)CO)C(=O)Cc2cc(NC(=O)C3CCCCC3)ccc2O[C@@H]1CN(C)C(=O)Nc1ccc(C(F)(F)F)cc1,inactive
5,C[C@@H]1CN([C@@H](C)CO)S(=O)(=O)c2ccc(C#Cc3ccncc3)cc2O[C@@H]1CN(C)C(=O)C1CCOCC1,active
6,COC(=O)CNC(=O)/C=C/c1ccc(OC)cc1,inactive
7,C[C@@H]1CCCCO[C@H](CN(C)CC2CCCCC2)[C@H](C)CN([C@H](C)CO)C(=O)c2cc(NC(=O)Nc3cccc4ccccc34)ccc2O1,active
8,Cc1ccc(S(=O)(=O)N(C)C[C@@H]2Oc3ccc(N(C)C)cc3CC(=O)N([C@H](C)CO)C[C@H]2C)cc1,inactive
9,COc1ccc(C#Cc2ccc3c(c2)O[C@H](CN(C)C(=O)CN2CCOCC2)[C@@H](C)CN([C@H](C)CO)S3(=O)=O)cc1,inactive
10,CCNc1nc(OCCO)nc(N(C)C)n1,inactive
11,C[C@@H]1CN([C@H](C)CO)C(=O)c2cc(-c3cccnc3)cnc2O[C@@H]1CN(C)Cc1ccc(-c2ccccc2)cc1,inactive
12,C[C@H](CO)N1C[C@H](C)[C@H](CN(C)C(=O)Nc2ccc(F)cc2)OCCCC[C@H](C)Oc2ccc(NS(=O)(=O)c3ccc(F)cc3)cc2C1=O,inactive
13,Cn1cnc([N+](=O)[O-])c1Sc1[nH]cnc2ncnc1-2,active
14,COCC#Cc1ccc2c(c1)O[C@@H](CN(C)C(=O)Nc1ccc(OC)cc1)[C@H](C)CN([C@@H](C)CO)S2(=O)=O,inactive
15,C[C@H](CO)N1C[C@H](C)[C@@H](CN(C)C(=O)Nc2cccc(Cl)c2Cl)OCc2ccccc2-c2c(n(C)c3ccccc23)C1=O,active
16,CCC(CC)c1nc(Nc2ccccc2)c2ccccc2n1,inactive
17,C[C@H](CO)N1C[C@H](C)[C@@H](CN(C)Cc2ccc(-c3ccccc3)cc2)Oc2ccc(NC(=O)c3ccncc3)cc2CC1=O,inactive
18,Cc1ccc(S(=O)(=O)Nc2ccc3c(c2)C(=O)N([C@@H](C)CO)C[C@H](C)[C@@H](CN(C)C(=O)NC2CCCCC2)OCCCC[C@@H](C)O3)cc1,inactive
19,C[C@H]1CN([C@@H](C)CO)C(=O)c2cccc(NC(=O)c3ccc(-c4nccs4)cc3)c2O[C@H]1CN(C)Cc1ccc(C(=O)Nc2ccccc2N)cc1,inactive
20,Clc1ccc(Cn2ccnc2)cc1,inactive
21,COc1ccc(NC(=O)N2C[C@H](O)COC[C@@H]3O[C@@H](CC(=O)NCc4ccccc4OC)CC[C@H]32)cc1,inactive
22,O=C(C[C@H]1C[C@H]2c3cc(NS(=O)(=O)c4ccc(F)cc4)ccc3O[C@H]2[C@H](CO)O1)NCc1ccc(Oc2ccccc2)cc1,active
23,C[C@H]1CN([C@@H](C)CO)C(=O)c2ccccc2-c2ccccc2CO[C@H]1CN(C)C(=O)Nc1ccc(F)cc1,inactive

# From the antibiotic and cytotoxicity screens of Wong et al. (2023)
